Results taken from PubChem BioAssay AID1463 (National Center for Advancing Translational Sciences (NCATS), 2008).
About 2,600 (0.93%) of roughly 280,000 compounds were called active. Roughly 8% stayed inconclusive and do not appear here. The entries come from a sample that favours actives as a whole. A number with no mark means an inactive call. The call rests on the fitted dose curve; in most records, active means well fitted curve in the direction sought with a large enough effect; inconclusive means small, poorly fitted or top-dose-only effect; inactive means flat fitted curve, though single readings scatter.

Assay: Counterscreen qHTS for Inhibitors of Tau Fibril Formation, Fluorescence Polarization; further: nearly all actives have a fitted effect of over 55% in size
Settings: tau K18 P301L Alexa594 fluorescence, heparin fibrillization; series mostly up to 57.7 µM; activity change, negative = decrease: at the top concentration
Procedure, shortened: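 Human tau K18 P301L (15 uM unlabeled, 0.24 uM Alexa 594-labeled) in 100 mM sodium acetate pH 7 with 20 uM heparin, 6 hr at 37 C. ThT 30 uM added, 1 hr ambient; Alexa 594 FP and total fluorescence read at 555/632 nm.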
On the % scale 0 is the no-effect control and ±100 the full control effect; potency means the concentration at half of the fitted maximal effect; tags describe the fitted curve by direction and shape or compound fluorescence and quenching.

Row | SMILES | activity change, negative = decrease | Potency
1 | CCOc1ccc(NC(=O)c2ncoc2-c2ccco2)cc1 | -18.1% | –
2 | O=C(NNc1c2ccccc2nc2ccccc12)c1cc2ccccc2cc1O | – | 4.47 µM [quencher] (active)
3 | Cc1cc(OCC(=O)NCC2(N(C)C)CCCCC2)cc(C)c1Cl | -4.83% | –
4 | Cc1ccc(-c2csc(-c3c[nH]c4ccccc34)n2)cc1 | – | 7.08 µM [quencher] (active)
5 | CCN(C(=O)Cn1cnc2sc(C)c(S(=O)(=O)N3CCN(c4ncccn4)CC3)c2c1=O)c1ccccc1F | -6.1% | –
6 | COc1ccc(C2Sc3ccccc3NC3=C2C(=O)c2ccccc23)c(OC)c1OC (stereo not given) | – | 6.31 µM [quencher] (active)
7 | CCOC(=O)c1ccc(NC(=O)c2c(NCc3cccc(OC)c3)sc3c2CCC3)cc1 | -12.9% | –
8 | CCOc1ccc(-c2n[nH]c(C)c2-c2ccccn2)c(O)c1 | -5.41% | –
9 | COc1ccc(Nc2nc(Cl)nc(NCc3ccco3)n2)cc1 | -5.38% | –
10 | Cc1cccc(NC(=S)NCCN(C2CCCCC2)C2CCCC2)c1 | -10.1% | –
11 | CCCNc1ncnc2c1c(-c1ccccc1)cn2-c1ccc(OCC)cc1 | -8.19% | –
12 | COc1ccc(OC)c(-c2nc(C(N)=O)c3c(n2)n(-c2ccc4c(c2)OCO4)c(=O)n3C)c1 | -6.91% | –
13 | COc1ccc(CNC(=O)c2cc3cccc(OC)c3oc2=O)cc1 | -14.3% | –
14 | Cc1ccccc1NC(=S)NNC(=O)c1cccc(Br)c1 | -9.27% | –
15 | COc1ccccc1CSc1nc2ccccc2[nH]1 | -13.5% | –
16 | CCc1nc2ccc(C(=O)N3CCN(c4cc(Cl)ccc4C)CC3)cc2nc1CC | -16.5% | –
17 | NS(=O)(=O)c1ccc(CCNC(=O)Nc2ccc(Cl)cc2)cc1 | 15.1% | –
18 | COc1ccc(Cl)cc1NC(=O)CCN1CCOCC1 | 15.5% | –
19 | CCC(=O)Nc1ccc2c(c1)nc(CCN1CCN(C)CC1)n2C | 6.79% | –
20 | COc1ccc2nc(Nc3nc(-c4cc5ccccc5oc4=O)cs3)sc2c1 | -9.89% | –
21 | CCOc1cccc(CNC(=O)c2ccc(N3CCCC3)c(NC(=O)Nc3ccccc3CC)c2)c1 | 6.88% | –
22 | O=C(NCCc1ccccc1)c1cnc2sc(N3CCCC3)nn2c1=O | 3.82% | –
23 | COc1ccc(NC(=O)c2cnc(Nc3ccc(C)c(Cl)c3)c3ccccc23)cc1OC | -13% | –
24 | N#C/C(=C/c1ccc(-c2ccccc2[N+](=O)[O-])o1)C(=O)NCCN1CCCCC1 | -11.3% | –
25 | CNC(=O)c1ccc(NC(=O)c2cccc(C(F)(F)F)c2)cc1 | 6.68% | –

Row | SMILES | activity change, negative = decrease | Potency
26 | O=C1c2ccccc2C(=O)N1CCCc1nc(-c2ccccc2)no1 | -12.6% | –
27 | CCOC(=O)c1csc(NC(=O)Nc2cccc(OC)c2)n1 | -1.36% | –
28 | COc1ccccc1CC(=O)Nc1ccc([N+](=O)[O-])cc1OC | -24.8% | –
29 | O=C(Cc1ccccc1)NCc1ccc(F)cc1 | -0.209% | –
30 | COc1ccc(-c2nc3scc(CCNS(=O)(=O)c4cc(F)ccc4OC)n3n2)cc1OC | -16.3% | –
31 | Cc1cccc(OCCSc2nc3ccccc3n2CC(=O)N2CCCCC2)c1C | -7.58% | –
32 | Cc1ccccc1CSc1nc2c([nH]c3ccccc32)c(=O)n1C | -4.83% | –
33 | CCc1ccc(CN(Cc2ccco2)C(=O)c2ccccc2Cl)cc1 | -6.34% | –
34 | O=C(CN1CCN(CC(=O)Nc2ccc3c(c2)OCO3)CC1)Nc1ccc(F)cc1 | -2.95% | –
35 | CSC(=S)N/N=C/c1c[nH]c2ccccc12 | – | 12.6 µM [quencher] (active)
36 | CN(C)CCCn1c(-c2ccc(Cl)cc2)csc1=Nc1ccccc1 | -11.9% | –
37 | COc1ccccc1CSc1ncc(-c2ccc([N+](=O)[O-])cc2)[nH]1 | – | 28.2 µM [quencher] (active)
38 | Cn1ccc(NC(=O)Nc2ccc(Cl)cc2)n1 | -10.6% | –
39 | CCOc1cccc(NC(=O)CC#N)c1 | -0.295% | –
40 | CCN(CC)CCNC(=O)Cn1ncc2c3ccccc3n(Cc3ccccc3C)c2c1=O | -13.4% | –
41 | CC(C)(C)OC(=O)N1CCC(c2c(C(=O)N3CCc4ccccc4C3)cnn2-c2ccc(F)cc2)CC1 | -6.75% | –
42 | Nc1ccc(Nc2ccccc2)cc1 | – | 14.1 µM [quencher] (active)
43 | NNc1nc2c(Cl)cccc2s1 | – | 15.8 µM [quencher] (active)
44 | COc1ccc(CCNC(=O)c2ccc3c(c2)sc2nc(-c4ccc(C)cc4)cn23)cc1OC | 12.4% | –
45 | Cc1nc2ccn(Cc3cccnc3)c(=O)c2cc1C(=O)N1CCN(c2ccccc2F)CC1 | -0.563% | –
46 | Cc1cccc(CCNC(=O)c2ccc3c(c2)nc2n3CCC(C)C2)c1 (stereo not given) | -12.3% | –
47 | CCNC(=O)N1c2ccccc2Sc2ccccc21 | 0.177% | –
48 | COc1cccc(C(=O)N(Cc2cccc(Cl)c2)Cc2ccco2)c1 | -8.6% | –
49 | CC(=O)Nc1ccc(Nc2c3ccccc3nc3ccccc23)cc1 | -25.2% | –
50 | Cc1cc(Nc2ccccc2)n(C(=O)c2ccc(N)cc2)n1 | – | 25.1 µM [quencher] (active)

Row | SMILES | activity change, negative = decrease | Potency
51 | COc1ccc(/C=N/Nc2nc3ccccc3o2)cc1OC | -22.7% | –
52 | O=C(N/N=C/c1sc(N2CCCCC2)nc1-c1cccs1)c1cccnc1 | – | 15.8 µM [quencher] (active)
53 | CN(c1ccccc1)c1nc(N)c([N+](=O)[O-])c(NCc2ccco2)n1 | -11.3% | –
54 | COc1ccccc1-c1n[nH]c2c1[C@H](C)CC[C@H]2C(C)C | -3.61% | –
55 | CCCN(C(=O)Cn1ncc2c([nH]c3ccc(C)cc32)c1=O)c1ccccc1C | -19.4% | –
56 | COc1cccc(C(=O)Nc2nc3ccc(S(C)(=O)=O)cc3s2)c1 | -24.7% | –
57 | COc1ccccc1CNC(=O)c1ccc(-n2c(C)cc3c2CCCC3)cc1 | -3.95% | –
58 | COc1ccc(/C=N/NC(=O)Nc2ccc3nsnc3c2)c(OC)c1 | -23.2% | –
59 | COC(=O)CCNC(=O)c1ccc2[nH]c(C)c(C)c2c1 | -13.3% | –
60 | CC(=O)NCCc1nc2cc(NC(=O)c3ccccc3)ccc2n1C | -1.64% | –
61 | CCOC(=O)C1CCN(C(=O)Nc2cccc(OC)c2)CC1 | -1.62% | –
62 | O=C(Nc1nncs1)c1ccccc1NS(=O)(=O)c1cccs1 | -4.18% | –
63 | CCN(CC)c1ccc2oc(=O)c(C)nc2c1 | – | 12.6 µM [quencher] (active)
64 | COc1ccc(-c2cc(-c3ccc(N)cc3)nc(N)c2C#N)cc1OC | – | 28.2 µM [quencher] (active)
65 | CCOc1ccccc1N(CC)C(=O)c1cc2ccc3cccnc3c2[nH]1 | -12.8% | –
66 | COc1cccc(Nc2nnc(SCC(=O)N3CC(C)OC(C)C3)s2)c1 (stereo not given) | -7.2% | –
67 | CN(C)c1cccc(C(=O)Nc2nc3ccc(S(=O)(=O)NC(C)(C)C)cc3s2)c1 | -26.9% | –
68 | CCN(CC)c1ccc2c(Nc3ccccc3)c(C=O)c(=O)oc2c1 | -7.21% | –
69 | O=C(O)CCC(=O)NCc1ccc2[nH]c3c(c2c1)CCCC3 | -1.4% | –
70 | Cc1cc2c(cc3c(SCc4nc(-c5ccccc5)oc4C)nnc(C)n32)o1 | -15.1% | –
71 | CCC(=O)c1ccc(OCC(=O)Nc2ccc3nc(C)sc3c2)cc1 | -5.88% | –
72 | O=C(NC(=S)Nc1cccc2c(O)cccc12)c1cccc(Br)c1 | – | 11.2 µM [quencher] (active)
73 | COc1ccc(CNC(=O)CCCn2nc(C)c([N+](=O)[O-])c2C)cc1 | -4.84% | –
74 | CC(=O)Nc1nc(C)c(-c2csc(Nc3ccc(S(N)(=O)=O)cc3)n2)s1 | -27.7% | –
75 | Cc1ccc(OC(=O)CCC(=O)Nc2ccc(Br)cc2)cc1 | 5.66% | –

Row | SMILES | activity change, negative = decrease | Potency
76 | Nc1ccc(N=Nc2ccccc2Cl)c(N)n1 | – | 15.8 µM [quencher] (active)
77 | O=C(Nc1cc(Cl)cc(Cl)c1)c1ccc2c(c1)N(Cc1cccc(Cl)c1)C(=O)c1ccccc1S2=O (stereo not given) | -14.3% | –
78 | CCOC(=O)Cc1csc(NC(=O)Nc2ccccc2)n1 | -12.3% | –
79 | CCn1cc2nc(SCc3cccc(F)c3)n(CCc3ccccc3)c(=O)c2n1 | -19.5% | –
80 | COc1ccc(/C=N/NC(=O)c2ccncc2)cc1CN1CCCc2ccccc21 | – | 14.1 µM [quencher] (active)
81 | CCn1c(C)c(C)c2cc(C(=O)NCCc3cc(OC)ccc3OC)ccc21 | -21.3% | –
82 | COc1ccc(Cl)cc1NC(=O)c1oc(C)nc1C | -2.19% | –
83 | O=C(CN1C(=O)COc2ccc(S(=O)(=O)N3CCOCC3)cc21)N1CCN(c2cccc(Cl)c2)CC1 | -9.08% | –
84 | COc1cc(OC)cc(C(=O)Nc2ccc3nc(Nc4cccc(C(F)(F)F)c4)cc(C)c3c2)c1 | – | 3.98 µM [quencher] (active)
85 | Cc1cccc(-n2ccnc2SCC(=O)Nc2cc(C(F)(F)F)ccc2Cl)c1 | -11.6% | –
86 | COc1ccc(OC)c(CNC(=O)c2c3c(nc4ccccc24)C(=O)N(C2CCCCC2)C3)c1 | 5.73% | –
87 | COc1ccc(NC(=O)C(=O)NCC(=O)Nc2cccc(C(F)(F)F)c2)cc1 | 6.59% | –
88 | COc1cccc(NC(=O)Nc2nnc(N3CCCCC3C)s2)c1 (stereo not given) | – | 12.6 µM [quencher] (active)
89 | COc1cccc(CC(=O)Nc2ccc(-c3csc(C)n3)cc2)c1 | -18.4% | –
90 | COc1ccc(/C=N/NC(=O)c2ccc(Cl)cc2)cc1COC(C)=O | -20.2% | –
91 | COc1ccc(-c2csc(NC(=O)CCCc3cccs3)n2)cc1 | -2.65% | –
92 | Cc1cccc(NC(=O)c2ccc3nc(C(C)C)oc3c2)c1C | 0.976% | –
93 | Cc1cc2c(cc1S(=O)(=O)CCC(=O)Nc1ccc(OC(F)(F)F)cc1)OCC(=O)N2 | -24.4% | –
94 | Cc1cc(C)cc(NC(=S)NCCc2c[nH]c3ccccc23)c1 | – | 15.8 µM [quencher] (active)
95 | CC(C)S(=O)(=O)c1oc(-c2ccc(F)cc2)nc1S(=O)(=O)c1ccc(F)cc1 | -7.98% | –
96 | O=C(Nc1ccc2ccccc2c1)Nc1ccc2snnc2c1 | – | 4.47 µM [quencher] (active)
97 | Cc1cc2c(cc3c(SCc4cccc(Cl)c4)nnc(C)n32)o1 | -16.2% | –
98 | CCOc1ccccc1C(=O)NCC(c1ccc(N(C)C)cc1)N1CCCC1 (stereo not given) | 4.45% | –
99 | C=C(C)COc1ccc(-c2n[nH]c(C)c2-c2ccccc2OC)c(O)c1 | – | 17.8 µM [quencher] (active)
100 | Oc1cc2c(cc1O)CN(C(=S)NCCc1ccc(Cl)cc1)CCC2 | – | 10 µM [quencher] (active)
